Experimental data published in the supplement of paper PMC8975748.
Counter-ions that a name gives are not always drawn.

Test system: Saccharomyces cerevisiae BY4741 SeMeCo community
Test: z-score of subpopulation abundance vs DMSO median, subpopulation auxotrophic for HLUM; higher = larger share of this subpopulation than in DMSO controls
Settings: 10 µM; 24 h; SM minimal medium; subpopulation (auxotrophy): HLUM
Procedure, shortened: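 A Saccharomyces cerevisiae BY4741 community carried four plasmids, each restoring one auxotrophy and encoding a distinct fluorescent protein. It was pre-grown overnight to OD600 1.0, diluted to 0.3, and 70 µl was added to 384-well plates acoustically predosed with library drugs (10 µM final), then grown 24 h in minimal SM medium. Cells were paraformaldehyde-fixed and imaged by automated confocal microscopy, with single-auxotroph fluorescent strains setting thresholds and autofluorescence correction. Each subpopulation's abundance was scored as a z-score against the vehicle-well median.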

SMILES | z-score of subpopulation abundance
CO/N=C(\C(=O)N[C@@H]1C(=O)N2C(C(=O)OC(C)OC(C)=O)=C(COC(N)=O)CS[C@H]12)c1ccco1 (some centres not stated) [Cefuroxime axetil] | 0.39
CNCCCN1c2ccccc2CCc2ccccc21 [Desipramine Hydrochloride] | -0.78
CC(C(=O)O)c1ccc2c(c1)[nH]c1ccc(Cl)cc12 (configuration not stated) [Carprofen] | 0.18
CCC(C)n1ncn(-c2ccc(N3CCN(c4ccc(OCC5COC(Cn6cncn6)(c6ccc(Cl)cc6Cl)O5)cc4)CC3)cc2)c1=O (configuration not stated) [Itraconazole] | 7.85
CO/N=C(\C(=O)N[C@@H]1C(=O)N2C(C(=O)O)=C(CSc3nc(C)c(CC(=O)O)s3)CS[C@H]12)c1csc(N)n1 [Cefodizime Sodium] | -0.81
C[C@H](NCc1ccc(OCc2cccc(F)c2)cc1)C(N)=O [Safinamide Mesylate] | 0.33
Cc1ccnc(NS(=O)(=O)c2ccc(N)cc2)n1 [Sulfamerazine] | 0.45
N=C(N)NS(=O)(=O)c1ccc(N)cc1 [Sulfaguanidine] | -1.13
C=C[C@H]1CN2CC[C@H]1C[C@@H]2[C@@H](O)c1ccnc2ccc(OC)cc12 [Quinidine sulfate] | 2.36
O=C(Nc1ccc(Oc2ccc(Cl)cc2)c(Cl)c1)c1cc(I)cc(I)c1O [Rafoxanide] | 0.01
COC(=O)Nc1nc2cc(C(=O)c3ccccc3)ccc2[nH]1 [Mebendazole] | 1.44
Nc1nc(N)c2nc(-c3ccccc3)c(N)nc2n1 [Triamterene] | -1.58
CC(=O)N1CCN(c2ccc(OCC3COC(Cn4ccnc4)(c4ccc(Cl)cc4Cl)O3)cc2)CC1 (configuration not stated) [Ketoconazole] | -0.62
Cc1onc(-c2ccccc2)c1C(=O)N[C@@H]1C(=O)N2[C@@H]1SC(C)(C)[C@@H]2C(=O)O [Oxacillin sodium monohydrate] | 0.03
CC[C@H]1OC(=O)[C@H](C)[C@@H](O[C@H]2C[C@@](C)(OC)[C@@H](O)[C@H](C)O2)[C@H](C)[C@@H](O[C@@H]2O[C@H](C)C[C@H](N(C)C)[C@H]2O)[C@](C)(O)C[C@@H](C)C(=O)[C@H](C)[C@@H](O)[C@]1(C)O [Erythromycin thiocyanate] | 0
CCn1cc(C(=O)O)c(=O)c2cc(F)c(N3CCNC(C)C3)c(F)c21 (configuration not stated) [Lomefloxacin HCl] | 0.54
CO[C@@]1(NC(=O)CSC[C@@H](N)C(=O)O)C(=O)N2C(C(=O)O)=C(CSc3nnnn3C)CS[C@@H]21 [Cefminox Sodium] | -0.45
CNCCCC1c2ccccc2C=Cc2ccccc21 [Protriptyline hydrochloride] | -0.01
C[n+]1ccccc1/C=N/O [Pralidoxime chloride] | -0.34
Oc1ccc(Cl)c2cccnc12 [Cloxiquine] | 43.7
N[C@H]1CONC1=O [L-Cycloserine] | 5.78
CCN(CC)CC#CCOC(=O)C(O)(c1ccccc1)C1CCCCC1 (configuration not stated) [Oxybutynin chloride] | -0.26
